High-throughput results: PubChem, The Scripps Research Institute Molecular Screening Center
MITF inh: inhibitors of human MITF. O75030. AlphaScreen MITF homodimerization, bead proximity signal. inhibition, % at 2.6 µM. 650,000 tested, 0.91% active. AID 1259374; in the data active = inhibition above about 50%
TEAD-YAP inh: TEAD-YAP interaction inhibition | HEK-TIYL cells, TEAD-Gal4/YAP UAS-luciferase luminescence | inhibition, % at 9.12 µM | 640,000 tested, 1.4% active; in the data active = inhibition above about 32%
FBW7 act: human FBW7 E3 ligase activation, primary screen; normalized activity (activation), % at 26.1 µM; AlphaScreen FBW7–phospho-cyclin E peptide binding, activator screen; 650,000 tested, 0.13% active; in the data active = normalized activity above about 1.9%;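 also: purified mutant Fbw7 with reduced substrate affinity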
Target sequence (Q969H0 whole entry, looked up): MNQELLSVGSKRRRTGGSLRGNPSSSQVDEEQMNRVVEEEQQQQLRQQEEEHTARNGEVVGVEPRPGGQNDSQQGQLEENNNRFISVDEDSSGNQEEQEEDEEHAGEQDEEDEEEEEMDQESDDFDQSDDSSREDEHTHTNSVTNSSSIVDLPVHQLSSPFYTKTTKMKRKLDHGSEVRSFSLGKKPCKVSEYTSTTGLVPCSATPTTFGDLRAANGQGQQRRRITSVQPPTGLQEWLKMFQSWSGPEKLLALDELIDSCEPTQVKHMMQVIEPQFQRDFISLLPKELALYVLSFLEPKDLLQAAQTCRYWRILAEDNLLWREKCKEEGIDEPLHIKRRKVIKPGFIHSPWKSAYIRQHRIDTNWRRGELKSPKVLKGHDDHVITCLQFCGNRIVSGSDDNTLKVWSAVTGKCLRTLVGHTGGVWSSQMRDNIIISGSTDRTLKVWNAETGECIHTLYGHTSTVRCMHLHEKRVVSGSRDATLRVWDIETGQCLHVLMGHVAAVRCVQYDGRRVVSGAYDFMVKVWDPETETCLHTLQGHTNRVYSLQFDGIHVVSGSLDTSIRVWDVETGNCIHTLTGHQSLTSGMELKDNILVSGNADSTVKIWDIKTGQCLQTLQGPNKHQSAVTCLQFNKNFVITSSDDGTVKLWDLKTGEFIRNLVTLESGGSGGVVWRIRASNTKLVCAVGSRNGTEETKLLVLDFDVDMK
GPR151 ag: activators of human GPR151; Q8TDV0; PathHunter beta-arrestin GPR151 cells, luminescence; activation, % at 11.2 µM; 650,000 tested, 1% active; AID 1508602; in the data active = activation above about 4.9%
MITF confirm: confirmation of human MITF inhibitors. shares compounds with MITF inh. AlphaScreen MITF homodimerization, biotin/His-MITF beads. inhibition, % at 2.6 µM. 4,700 tested, 16% active;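 active = inhibition above a cutoff derived from the DMSO control wells, cut at about 28% in these data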;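 also: inhibitors lower the bead chemiluminescence by keeping MITF from dimerizing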
AlphaScreen DR: optically interferes with AlphaScreen signal in dose response. AlphaScreen optical interference counterscreen, cell-free. shares compounds with MITF inh. 480 tested, 6% active. IC50, µM. AID 1259373; call rule not given here
AlphaScreen intf2: AlphaScreen optical interference, counter-screen; shares compounds with MITF inh; LysRS AlphaScreen counterscreen, signal interference, triplicate; inhibition, % at 2.6 µM; 4,700 tested, 7.6% active;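 active = inhibition above a cutoff derived from the DMSO control wells, cut at about 30% in these data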
Numbers stand for hits; . = inactive; / = no result given. An excerpt weighted towards active compounds, which were near 3.5% of everything screened.

SMILES	MITF inh	TEAD-YAP inh	FBW7 act	GPR151 ag	MITF confirm	AlphaScreen intf2	others
C[C@@H]1NC(=O)[C@H]2CN(C(=O)NCc3ccccc3)CCN2C1=O	71	.	.	.	75	.	AlphaScreen DR=.
COc1ccc(/C=N/Nc2ccc3ccccc3n2)c(OC)c1OC	.	.	.	.	/	/
CC(=O)CC1OC(=O)C(Br)=C1NCc1ccccc1 (stereo not drawn)	.	.	.	.	/	/
Cn1c(-c2ccc(-c3ccccc3)cc2)cnc1NCc1cccnc1	63	.	.	.	.	.
COc1ccccc1-n1c(SCC(=O)NNC=O)nnc1-c1ccc(C)cc1	84	.	.	.	.	.
Cc1ccc(C2=Nn3c(C)nnc3SC2)cc1	.	.	.	.	/	/
O=C1ON=C(c2ccccc2)/C1=C\c1ccccc1OCc1ccccc1Cl	.	.	.	.	/	/
O=C(CNCCN1CCCCC1)Nc1ccc(N2CCCC2)cc1	83	.	.	.	.	61
Clc1ccccc1CN1CCN(C2CCCCCC2)CC1	74.3	.	.	.	.	.
Cc1cccc(Nc2ncnc3c2c(-c2ccccc2)cn3-c2ccccc2)c1	.	.	.	.	/	/
O=C(c1cccs1)N1CCN(Cc2ccc(Br)cc2)CC1	.	.	.	.	/	/
CC(=O)Nc1ccc(CN2CCN(C)CC2)cc1	80	.	.	.	.	.
NC(=O)c1cnc(NCCCN2CCCC2=O)s1	.	.	.	.	/	/
Cc1c(Br)cc(C(=O)N2CCCCC2)c(C)c1C	.	.	.	.	/	/
Nc1ncnc(NCCc2c[nH]c3ccccc23)c1[N+](=O)[O-]	.	.	.	.	/	/
CCCN1CCC(N2CCN(S(=O)(=O)c3ccc4ccccc4c3)CC2)CC1	.	.	.	.	/	/
COc1ccc(CN2CCN(Cc3ccccc3[N+](=O)[O-])CC2)cc1OC	67	.	.	.	.	.
Cc1sc2nc(C(C)C)n3c(=O)n(CC(=O)NCc4ccco4)nc3c2c1C	.	.	.	.	/	/
O=C1CNS(=O)(=O)c2ccccc2N1	59	.	.	.	.	.
O=C(NCCCN1CCOCC1)c1cc2cc(Br)ccc2oc1=O	59.6	.	.	.	.	.
COc1cccc(Cn2ccn(Cc3ccccc3)c(=O)c2=O)c1	.	.	.	.	/	/
CCOC(=O)c1cc(CC)sc1NC(=O)c1cc([N+](=O)[O-])ccc1Cl	59.6	.	.	.	.	.
c1ccc2c(c1)nc(NCc1ccncc1)c1nc3ccccc3n12	.	.	.	.	/	/
O=C(O)C1=CC(=C(c2ccc(O)c(C(=O)O)c2)c2ccc(O)c(C(=O)O)c2)C=CC1=O	64	.	.	.	83	50
O=C(/C=C/c1ccc(-c2ccc(F)cc2)o1)c1ccco1	58	.	.	.	77	40
SMILES	MITF inh	TEAD-YAP inh	FBW7 act	GPR151 ag	MITF confirm	AlphaScreen intf2	others
Cc1ccc(S(=O)(=O)NC(=O)N2CC3C4C=CC(C4)C3C2)cc1 (stereo not drawn)	.	.	.	.	/	/
c1ccc(C(NCc2cccnc2)c2ccccc2)cc1	86.3	.	.	.	.	.
CCc1ccc(NC(=O)Cn2nnc(C(=O)OC)c2C(=O)OC)cc1	52	.	.	.	.	.
COC(=O)c1ccc(NC(=O)CN2CCC(Cn3c(C)nc4ccccc43)CC2)cc1	68	.	.	.	.	.
CC(C)(C)NC(=O)OC1CSC2c3ccccc3C(=O)N2Cc2sccc21 (stereo not drawn)	.	.	.	.	/	/
O=C(O)c1c[nH]c2c(ccc3cccnc32)c1=O	121.2	/	/	.	98.0	100.5
O=C(Cc1cccc2ccccc12)Nc1nnc(-c2ccc3c(c2)OCCO3)o1	.	.	.	.	/	/
Cc1ccc2nc(-c3ccc(Br)cc3)cc(C(=O)O)c2c1	.	.	.	.	/	/
O=C(Nc1ccc(N2CCCCC2)c([N+](=O)[O-])c1)c1ccco1	.	.	.	.	/	/
C=CCN1C(=O)/C(=C\c2ccc(-c3ccc(C(=O)O)cc3)o2)C(=O)NC1=S	.	.	.	.	/	/
Cc1ccc(NC(=O)c2ccc(Br)s2)c(C(=O)c2ccccc2)c1	.	.	.	.	/	/
N[C@H](Cc1cc(F)cc(F)c1)c1nc2ccc(-c3ccncc3)cc2[nH]1	.	.	.	.	/	/
CC(C)(C)C(=O)NC(=S)Nc1cccc([N+](=O)[O-])c1	58	.	.	.	.	.
COC(=O)CNC(c1ccccc1)c1cc(Br)ccc1NC(=O)c1ccccc1Cl (stereo not drawn)	.	.	.	.	/	/
CN(C)CC(C)(C)CNCC(O)COCc1ccccc1F (stereo not drawn)	78.5	.	.	.	.	.
O=C(COc1cccc2ccccc12)NS(=O)(=O)c1ccc(Cl)cc1	.	.	.	.	/	/
COc1ccc(C(CC(=O)Nc2ccc(C)cc2)N2Cc3ccccc3C2=O)cc1OC (stereo not drawn)	.	.	.	.	/	/
CC(C)(C)C(=O)N1CCc2ccc(NC(=O)C3CC(=O)N(c4ccccc4)C3)cc21 (stereo not drawn)	.	.	.	.	/	/
O=C(CNCCCO)Nc1ccccc1N1CCCCCC1	.	.	.	.	/	/
CS(=O)(=O)N1CCN(Cc2ccccc2C(F)(F)F)CC1	71	.	.	.	.	.
Cc1c(CN2CCN(C3CCN(C(C)C)CC3)C(CCO)C2)cnn1C (stereo not drawn)	84	.	.	.	.	.
Oc1c(C(Nc2ccccn2)c2ccccn2)ccc2cccnc12 (stereo not drawn)	.	.	.	.	/	/
CCOC(=O)c1c(C)[nH]c(C(=O)COC(=O)CCc2nc3ccccc3s2)c1C	.	.	.	.	/	/
O=C(Nc1ccc(Oc2ccccc2)cc1)c1ccnc(-c2cccs2)c1	57	.	.	.	53	.	AlphaScreen DR=.
CCOc1cc(C#N)c(NC(=O)c2cc([N+](=O)[O-])ccc2N2CCOCC2)cc1OCC	67	.	.	.	.	.
SMILES	MITF inh	TEAD-YAP inh	FBW7 act	GPR151 ag	MITF confirm	AlphaScreen intf2	others
COc1cccc(CNCC(=O)Nc2ccc(N3CCCCCC3)cc2)c1	53.3	.	.	.	.	.
CCC(=O)Nc1nnc(SCC(=O)Nc2ccc(Br)cc2)s1	.	.	.	.	/	/
CCOc1ccccc1-n1c(SCC(=O)NC(C)(C)C)nnc1-c1cccnc1	.	.	.	.	/	/
N#Cc1c(C#N)c(N)n(N)c1N	93.8	.	.	.	94.7	73.0
COc1cccc2c1OC1(C)CC2NC(=O)N1c1ccc(C)c(F)c1 (stereo not drawn)	.	.	.	.	/	/
CCc1ccc(C2=NC(c3ccc(Cl)cc3)NC(c3cc(Br)ccc3O)C2)cc1 (stereo not drawn)	.	.	.	.	/	/
CCOC(=O)N1CCN(Cc2cn3ccccc3n2)CC1	61	.	.	.	.	.
CN(Cc1ccccc1)C1CCN(Cc2cccnc2)CC1	72	.	.	.	.	.
COc1cccc(-c2nc(C3CCCN3C(=O)CC(C)CC(=O)O)n3ccccc23)c1 (stereo not drawn)	.	.	.	.	/	/
OCCNC(=S)Nc1ccccc1	.	.	.	.	/	/
